# Reference: PubChem BioAssay (NCI)
# This is part of a sample that, as a whole, favours compounds with a hit. Of some 83,000 tested, about 20% had one in any assay.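 How to read the values: 0–100, growth inhibition (40 = 60% inhibited); 0, no net growth; -100 to 0, cell death (-40 = 40% of starting cells died; -100 = all dead).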 Values without a mark were called inactive. Activity calls are given as the source filed them. Rule for the calls: active = growth percent below 10; inactive = the rest.
# Tests used:
# Assay in all cases: NCI-60 one-dose screen, 48 h (100 = growth as untreated, 0 = no growth, -100 = all killed)
# Conditions in all cases: 10 µM unless noted
# [1] = test system: SR leukemia
# [2] = test system: RPMI-8226 leukemia
# [3] = test system: OVCAR-8 ovarian
# [4] = test system: OVCAR-5 ovarian
# [5] = test system: OVCAR-4 ovarian
# [6] = test system: SK-OV-3 ovarian
# [7] = test system: IGROV1 ovarian
# [8] = test system: OVCAR-3 ovarian
# [9] = test system: HS 578T breast
# [10] = test system: NCI/ADR-RES ovarian
# [11] = test system: T-47D breast
# [12] = test system: BT-549 breast
# [13] = test system: MDA-MB-435 melanoma
# [14] = test system: SW-620 colon
# [15] = test system: MCF7 breast
# [16] = test system: HCT-116 colon
# [17] = test system: HCC-2998 colon
# [18] = test system: KM12 colon
Compound,growth [1],growth [2],growth [3],growth [4],growth [5],growth [6],growth [7],growth [8],growth [9],growth [10],growth [11],growth [12],growth [13],growth [14],growth [15],growth [16],growth [17],growth [18]
COc1cc2c(cc1OC)C(CC1(O)CCCCC1)N(S(=O)(=O)c1ccc(C)cc1)CC2 (centres undefined),-10.4% [100 µM] (active),16.7% [100 µM],26.8% [100 µM],76.2% [100 µM],25.4% [100 µM],80% [100 µM],53.6% [100 µM],-15.5% [100 µM] (active),57.3% [100 µM],34.5% [100 µM],29.7% [100 µM],-1.8% [100 µM] (active),-23.1% [100 µM] (active),15.6% [100 µM],25.7% [100 µM],9.09% [100 µM] (active),39% [100 µM],4.08% [100 µM] (active)
COc1ccc2nc(N/N=C(\C)c3ccccn3)cc(C)c2c1,-40.9% (active),-25.1% (active),0.111% (active),20%,14.8%,15.8%,-44.1% (active),-78.5% (active),6.09% (active),12.4%,0.953% (active),-87.8% (active),-94.9% (active),-68% (active),-74.6% (active),-68.7% (active),-68.3% (active),-35.7% (active)
CCCCCc1c(C)[nH]c(/C=C2\N=C(c3ccc[nH]3)C=C2Oc2ccc(Cl)cc2)c1C,-9.44% [100 µM] (active),-32.8% [100 µM] (active),-21.5% [100 µM] (active),-3.17% [100 µM] (active),12.6% [100 µM],1.44% [100 µM] (active),13.3% [100 µM],-96.2% [100 µM] (active),3.26% [100 µM] (active),5.31% [100 µM] (active),-38.1% [100 µM] (active),0.41% [100 µM] (active),-71.7% [100 µM] (active),-31.7% [100 µM] (active),-68.5% [100 µM] (active),-89.8% [100 µM] (active),-17% [100 µM] (active),-75.5% [100 µM] (active)
COc1cnc2c(c1)C(=O)c1c-2n(CCCN2CCNCC2)c(=O)c2cc(F)ccc12,-13.1% (active),-30.9% (active),2.26% (active),-0.468% (active),23%,-12.7% (active),23%,2.67% (active),38.6%,18.8%,9.02% (active),4.74% (active),-41.3% (active),-53.7% (active),11.7%,-82.5% (active),2.69% (active),-13.1% (active)
COc1ccc(-c2c3c(N)nc(-c4ccncc4)nc3nc3c2c(C)nn3-c2ccccc2)cc1,17.1%,84.3%,63.2%,64.7%,11.4%,53.4%,77%,22.4%,71.2%,74.5%,75.2%,87.1%,54%,34.4%,47.7%,15.6%,102%,62.9%
O=C(O)CCC(=O)OC[C@@H](NC(=O)C(Cl)Cl)[C@H](O)c1ccc([N+](=O)[O-])cc1,95.9%,89.5%,94.4%,93.5%,102%,107%,97.2%,121%,111%,101%,95%,89.6%,101%,108%,97.2%,92.3%,100%,103%
COc1ccccc1NC(=O)c1sc2nc3c(cc2c1N)C(=O)CCC3,64%,84.3%,90.6%,76.1%,91.4%,39%,82.9%,87%,65.6%,58.6%,87.3%,63.1%,-31.9% (active),60.2%,59%,75.5%,75.5%,53.4%
COCCOCCOCCOCCOc1ccc2c(c1)C(=O)c1nc3ncccc3c(=O)n1-2,-86.3% (active),-55.5% (active),0.221% (active),-98.6% (active),-15.3% (active),-4.3% (active),7.34% (active),-60.7% (active),-25.2% (active),0.343% (active),11.3%,-95.7% (active),-100% (active),-100% (active),-64.6% (active),-32.7% (active),-68.1% (active),-57% (active)
